Assay results: PubChem BioAssay
The source made the active and inactive calls.

How the values were obtained:
[1] = biological target: Albumin (Bos taurus) (UniProt P02769); test: bovine serum albumin binders on microarray, profiling panel, artefact control for SMM control protein annotation, biochemical, small-molecule microarray, Alexa647 label, 635/667 nm fluorescence (AID 1118); conditions: BSA-A647 binding, fluorescence 635 nm, higher = more signal;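 note: score merges 667 nm emission intensity and signal-to-noise per printed compound spot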
[2] = small-molecule microarray binders of probe aXIP, primary screen, biochemical, NeuroSMM set, 635/667 nm fluorescence (AID 1119); conditions: higher = more signal, called active from +8 up or from −8 down;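 note: probe is the protein aXip251-270 applied at 1 µg/mL to compound-printed slides; binding of probe to printed compounds measured as 667 nm fluorescence plus signal to noise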
[3] = small-molecule binders of probe aNOTCH3, primary screen, biochemical, small-molecule microarray, 635/667 nm fluorescence (AID 1120); conditions: higher = more signal;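 note: probe is a biotin-tagged antibody raised against NOTCH3 rather than NOTCH3 protein; score merges spot fluorescence near 667 nm with spot signal to noise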
[4] = small-molecule binders of probe aNOTCH2, primary screen, biochemical, small-molecule microarray, 635/667 nm fluorescence (AID 1121); conditions: higher = more signal;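 note: score merges feature fluorescence read at 667 nm with its signal to noise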
[5] = biological target: Carbonic anhydrase 2 (Homo sapiens) (UniProt P00918); test: CAII small-molecule binders, profiling panel, biochemical, small-molecule microarray, Alexa647-labelled CAII (AID 1122); conditions: CAII-A647 binding fluorescence, higher = more signal
[6] = COS7 lysate on small-molecule microarray, probe aHis, 635 nm (AID 1123); conditions: COS7 cell lysate, fluorescence, higher = more signal;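 note: z-score combines 667nm fluorescence intensity with signal-to-noise per printed compound spot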
[7] = compound binding in COS7 lysate, probe aLAP1, primary screen, cell lysate, small-molecule microarray (AID 1124); conditions: probe aLAP1, fluorescence, higher = more signal;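 note: lysate comes from COS7 cells expressing LAP1 and is applied at 0.3 µg/mL; score merges spot fluorescence near 667 nm with signal-to-noise over triplicate slides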
[8] = tested on: Sam68 (KHDRBS1); test: Sam68 small-molecule binders, primary screen, biochemical, small-molecule microarray, 635 nm fluorescence (AID 1125); conditions: small-molecule microarray binding, higher = more signal;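 note: score merges 667 nm channel intensity with signal to noise over triplicate slides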
[9] = tested on: Chordin-like protein 2 (CHRDL2); test: CHRDL2 small-molecule binders, primary screen, biochemical, small-molecule microarray, 635 nm fluorescence (AID 1126); conditions: small-molecule microarray binding, fluorescence 635 nm; higher = more signal;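 note: printed compound slides probed with Chrdl2 protein at 4 µg/mL for 1 h at 4 C; score merges 667 nm emission intensity with signal to noise over three replicate slides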
[10] = biological target: Concanavalin-A (Canavalia ensiformis) (UniProt P02866); test: ConA small-molecule binders, primary screen, artefact control for SMM control protein annotation, biochemical, small-molecule microarray, Alexa647 label, 635 nm (AID 1127); conditions: ConA-A647 binding fluorescence, higher = more signal;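 note: z combines 667 nm emission intensity with signal-to-noise across three replicate slides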
[11] = anti-His antibody binders, primary screen, artefact control for SMM control protein annotation, biochemical, small-molecule microarray, 635 nm fluorescence (AID 1128); conditions: anti-His Alexa647 antibody binding, higher = more signal;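 note: score merges feature fluorescence with signal-to-noise for each printed compound spot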
[12] = tested on: Human papillomavirus type 1a E7 protein (residues 1-88); test: HPV1a E7 small-molecule binders, primary screen, biochemical, small-molecule microarray, residues 1-88, 635 nm (AID 1129); conditions: small-molecule microarray binding, fluorescence 635 nm; higher = more signal
[13] = biological target: Focal adhesion kinase 1 (Homo sapiens) (UniProt Q05397); test: small-molecule microarray binders of FAK, primary screen, biochemical, 635/667 nm fluorescence, BSA, DTT (AID 1130); conditions: PTK2 binding, 635 nm fluorescence, higher = more signal;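 note: composite of spot emission at 667 nm and signal to noise over triplicate slides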
[14] = tested on: Fibrinogen (Alexa647-labelled); test: fibrinogen binders on compound microarrays, profiling panel, artefact control for SMM control-protein annotation, biochemical, small-molecule microarray, 635/667 nm fluorescence (AID 1131); conditions: fibrinogen-A647 binding fluorescence, higher = more signal;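 note: z-score merges 667 nm fluorescence with per-spot signal-to-noise over triplicate slides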
[15] = biological target: Follistatin (Homo sapiens) (UniProt P19883); test: follistatin binders on small-molecule microarrays, primary screen, biochemical, small-molecule microarray, 635/667 nm fluorescence (AID 1132); conditions: FST binding, 635 nm fluorescence, higher = more signal
[16] = biological target: Fibroblast growth factor 2 (Homo sapiens) (UniProt P09038); test: FGF2 binders on small-molecule microarrays, primary screen, biochemical, small-molecule microarray, 635/667 nm fluorescence (AID 1133); conditions: small-molecule microarray binding, FGF2, fluorescence 635/667; higher = more signal
[17] = mitochondrial membrane potential change in A549 cells, profiling panel, cell-based, JC-1 fluorescence, basal, 24 h, 100 nL (AID 1138); conditions: higher = more signal;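 note: A549 lung adenocarcinoma cells under basal conditions with no added stimulus; test concentration not given here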
[18] = tested on: Lefty1; test: Lefty1 binders on small-molecule microarrays, primary screen, biochemical, small-molecule microarray, 635/667 nm fluorescence (AID 1139); conditions: small-molecule microarray binding, fluorescence 635/667; higher = more signal
[19] = tested on: wheat germ agglutinin (Triticum aestivum), Alexa647-labelled; test: wheat germ agglutinin binders on compound microarrays, profiling panel, artefact control for SMM control-protein annotation, biochemical, small-molecule microarray, 635/667 nm fluorescence (AID 1140); conditions: WGA-A647 binding, 635 nm fluorescence, higher = more signal;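 note: score merges 667 nm feature emission with signal to noise over triplicate slides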
[20] = biological target: Luciferin 4-monooxygenase (Photinus pyralis) (UniProt P08659); test: firefly luciferase enzyme inhibitors, primary screen, biochemical, luminescence, purified enzyme, 2006 set (AID 1141); conditions: SteadyGlo luminescence, 30 min, higher = more signal, called active from +8 up or from −8 down;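 note: cell-free assay with purified firefly luciferase at 100 ng per well in PBS; test concentration not given here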
Sequence of Luciferin 4-monooxygenase (Photinus pyralis) (P08659 whole entry, looked up): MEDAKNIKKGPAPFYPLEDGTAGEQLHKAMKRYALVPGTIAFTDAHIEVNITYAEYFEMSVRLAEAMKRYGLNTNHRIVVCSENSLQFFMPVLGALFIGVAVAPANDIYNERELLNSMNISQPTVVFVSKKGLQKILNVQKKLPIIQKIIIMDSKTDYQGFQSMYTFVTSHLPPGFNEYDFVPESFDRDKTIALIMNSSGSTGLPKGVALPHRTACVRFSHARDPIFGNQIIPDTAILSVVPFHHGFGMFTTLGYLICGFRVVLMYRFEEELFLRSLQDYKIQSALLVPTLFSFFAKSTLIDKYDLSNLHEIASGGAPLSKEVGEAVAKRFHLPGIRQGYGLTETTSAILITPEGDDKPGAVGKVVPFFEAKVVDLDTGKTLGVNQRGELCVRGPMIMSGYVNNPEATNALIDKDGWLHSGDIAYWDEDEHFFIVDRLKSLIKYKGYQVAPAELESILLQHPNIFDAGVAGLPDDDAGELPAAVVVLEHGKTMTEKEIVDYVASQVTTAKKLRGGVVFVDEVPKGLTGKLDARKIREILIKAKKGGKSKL

Sequence of Follistatin (Homo sapiens) (P19883 whole entry, looked up): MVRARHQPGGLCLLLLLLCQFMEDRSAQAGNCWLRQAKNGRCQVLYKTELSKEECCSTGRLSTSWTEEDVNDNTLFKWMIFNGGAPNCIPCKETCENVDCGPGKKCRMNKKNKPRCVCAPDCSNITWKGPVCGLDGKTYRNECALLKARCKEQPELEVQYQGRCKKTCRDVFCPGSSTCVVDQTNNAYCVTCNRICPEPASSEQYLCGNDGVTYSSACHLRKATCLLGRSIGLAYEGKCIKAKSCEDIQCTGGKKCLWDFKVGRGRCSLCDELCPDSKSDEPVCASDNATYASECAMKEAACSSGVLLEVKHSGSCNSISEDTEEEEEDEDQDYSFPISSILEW
Sequence of Albumin (Bos taurus) (P02769 whole entry, looked up): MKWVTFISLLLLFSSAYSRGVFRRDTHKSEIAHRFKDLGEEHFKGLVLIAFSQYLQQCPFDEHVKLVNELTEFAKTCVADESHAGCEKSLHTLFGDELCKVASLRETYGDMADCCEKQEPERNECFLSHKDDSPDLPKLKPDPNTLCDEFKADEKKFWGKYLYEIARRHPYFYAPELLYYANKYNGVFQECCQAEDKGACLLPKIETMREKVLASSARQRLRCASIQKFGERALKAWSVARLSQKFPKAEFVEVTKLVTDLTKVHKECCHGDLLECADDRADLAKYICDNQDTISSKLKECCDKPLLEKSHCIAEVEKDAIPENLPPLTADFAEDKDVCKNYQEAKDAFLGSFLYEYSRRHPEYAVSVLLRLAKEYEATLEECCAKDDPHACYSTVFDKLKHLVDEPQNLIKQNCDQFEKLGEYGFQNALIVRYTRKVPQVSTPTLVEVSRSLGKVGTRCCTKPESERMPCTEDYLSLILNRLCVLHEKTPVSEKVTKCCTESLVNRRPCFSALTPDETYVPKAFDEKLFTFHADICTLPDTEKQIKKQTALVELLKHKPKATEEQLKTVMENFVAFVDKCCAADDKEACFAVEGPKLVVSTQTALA
Sequence of Focal adhesion kinase 1 (Homo sapiens) (Q05397 whole entry, looked up): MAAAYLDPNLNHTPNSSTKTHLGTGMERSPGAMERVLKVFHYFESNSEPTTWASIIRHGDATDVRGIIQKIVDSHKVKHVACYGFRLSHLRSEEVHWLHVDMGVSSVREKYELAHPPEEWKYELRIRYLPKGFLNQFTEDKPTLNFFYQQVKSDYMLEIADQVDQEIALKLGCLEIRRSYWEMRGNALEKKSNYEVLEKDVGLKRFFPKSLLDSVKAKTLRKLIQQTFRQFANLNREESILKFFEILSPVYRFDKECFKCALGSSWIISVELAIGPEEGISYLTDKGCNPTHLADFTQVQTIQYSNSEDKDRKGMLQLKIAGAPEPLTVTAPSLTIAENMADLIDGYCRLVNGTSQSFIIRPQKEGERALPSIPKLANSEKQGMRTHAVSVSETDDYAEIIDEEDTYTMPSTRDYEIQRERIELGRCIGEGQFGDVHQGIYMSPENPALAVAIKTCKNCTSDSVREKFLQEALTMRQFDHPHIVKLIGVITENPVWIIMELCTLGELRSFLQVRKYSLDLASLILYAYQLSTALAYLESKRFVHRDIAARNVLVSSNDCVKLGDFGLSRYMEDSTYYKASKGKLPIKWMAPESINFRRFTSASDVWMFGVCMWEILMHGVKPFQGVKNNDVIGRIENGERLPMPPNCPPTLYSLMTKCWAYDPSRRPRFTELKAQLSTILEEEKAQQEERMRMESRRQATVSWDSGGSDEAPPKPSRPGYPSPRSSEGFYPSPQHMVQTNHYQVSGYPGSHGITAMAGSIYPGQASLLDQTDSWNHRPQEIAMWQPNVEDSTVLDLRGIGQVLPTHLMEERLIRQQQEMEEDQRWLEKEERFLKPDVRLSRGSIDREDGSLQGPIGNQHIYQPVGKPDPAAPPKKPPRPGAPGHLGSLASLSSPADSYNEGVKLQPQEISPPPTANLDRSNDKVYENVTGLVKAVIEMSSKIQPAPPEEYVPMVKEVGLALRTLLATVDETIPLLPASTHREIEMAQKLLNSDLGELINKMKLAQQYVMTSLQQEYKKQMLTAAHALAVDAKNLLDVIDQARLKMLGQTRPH
Sequence of Fibroblast growth factor 2 (Homo sapiens) (P09038 whole entry, looked up): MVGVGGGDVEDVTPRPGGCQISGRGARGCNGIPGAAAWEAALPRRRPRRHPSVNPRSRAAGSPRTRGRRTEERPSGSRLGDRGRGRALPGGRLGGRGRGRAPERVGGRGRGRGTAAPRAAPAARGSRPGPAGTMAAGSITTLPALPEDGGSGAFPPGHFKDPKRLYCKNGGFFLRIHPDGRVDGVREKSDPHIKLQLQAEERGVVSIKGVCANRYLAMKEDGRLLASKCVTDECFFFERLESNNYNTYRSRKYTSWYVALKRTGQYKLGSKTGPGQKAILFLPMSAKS
Sequence of Concanavalin-A (Canavalia ensiformis) (P02866 whole entry, looked up): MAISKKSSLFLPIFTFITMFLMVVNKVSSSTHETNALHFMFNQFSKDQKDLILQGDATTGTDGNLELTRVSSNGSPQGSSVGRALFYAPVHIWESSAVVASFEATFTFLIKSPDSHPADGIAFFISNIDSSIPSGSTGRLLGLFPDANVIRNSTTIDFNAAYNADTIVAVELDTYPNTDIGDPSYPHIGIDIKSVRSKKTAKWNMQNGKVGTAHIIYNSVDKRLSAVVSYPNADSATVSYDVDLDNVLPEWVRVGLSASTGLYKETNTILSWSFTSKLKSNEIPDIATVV

Compound	composite z-score [1]	composite Z-score [2]	composite z-score [3]	composite z-score [4]	composite z-score [5]	composite z-score [6]	composite z-score [7]	composite z-score [8]	composite z-score [9]	composite z-score [10]	composite z-score [11]	composite z-score [12]	composite z-score [13]	composite z-score [14]	composite z-score [15]	composite z-score [16]	z-score [17]	composite z-score [18]	composite z-score [19]	z-score [20]
C=C[C@H](CO)NS(=O)(=O)c1ccc(Br)cc1	0.158	0.058 (inactive)	0.234	-0.127	-0.0876	1	0.117	0.562	0.704	0.549	0.461	0.446	0.179	0.28	1.06	0.464	1.19	0.28	0.279	-0.877 (inactive)
CN(C)C(=O)[C@@]1(CCS(=O)(=O)c2ccccc2)COC(c2ccc(OCCCO)cc2)=N1	0.401	0.319 (inactive)	0.125	-0.0406	0.813	2.28	0.441	0.203	-0.466	0.469	1.45	1.24	0.119	0.993	0.66	-0.0861	-0.572	-0.589	0.93	-0.446 (inactive)
C=CC1(C(=O)OC)CC=C(C(=O)OC)CC1 (stereo not given)	0.714	0.257 (inactive)	-0.0077	-0.0661	0.613	0.732	0.872	0.82	0.556	0.339	0.731	0.901	0.286	0.862	0.65	0.653	0.263	0.308	0.184	0.723 (inactive)
COC(=O)[C@@]1(Cc2ccc(OC)cc2)[C@H]2c3cc(C(=O)N(C)C)n(Cc4ccc(S(C)(=O)=O)cc4)c3C[C@H]2CN1C(=O)c1ccccc1	0.49	-0.357 (inactive)	0.697	-0.168	0.725	2.72	0.969	0.549	-0.948	-1.06	1.84	1.26	1.07	0.849	1.11	-0.56	0.956	0.0038	1.23	1.75 (inactive)
O=C1O[C@@H](c2ccccc2)[C@@H](c2ccccc2)N2[C@@H](c3ccccc3OCCO)[C@]3(C(=O)Nc4ccc(C#CC5=CCCCC5)cc43)[C@@H](C(=O)N3CCCCCCC3)[C@H]12	0.407	7.47 (inactive)	2.16	1.08	1.04	4.3	1.29	1.31	1.68	1.09	1.53	1.32	3.35	0.487	1.48	0.095	-0.489	1.63	1.64	-1.16 (inactive)
C=CCNC(=O)[C@@H]1[C@H]2C(=O)O[C@H](c3ccccc3)[C@H](c3ccccc3)N2[C@H](c2ccc(OCCO)cc2)[C@@]12C(=O)Nc1ccc(C#CCC(C(=O)OC)C(=O)OC)cc12	0.64	0.788 (inactive)	0.277	0.0302	0.641	2	0.978	1.29	0.392	1.16	2.67	1.2	0.913	0.641	0.85	0.582	-0.21	0.728	1.25	-1.08 (inactive)
CCCCN1CC=CC23O[C@@H]4C=CCCOC(=O)C4[C@H]2C(=O)N(CCCCCCO)[C@@H]3C1=O (stereo not given in full)	0.339	0.0289 (inactive)	-0.275	-0.175	0.876	0.376	0.316	0.474	-1	-0.254	0.435	-0.268	0.0134	-0.796	0.0593	-0.88	0.807	1.28	0.379	-0.947 (inactive)
COc1cc2c(cc1OC)CN(C(=O)[C@@H]1[C@H]3C(=O)O[C@H](c4ccccc4)[C@H](c4ccccc4)N3[C@H](c3ccccc3OCCO)[C@@]13C(=O)Nc1ccc(C#CCCO)cc13)CC2	0.641	0.252 (inactive)	0.0556	-0.0878	0.402	1.88	0.681	1.29	0.352	1.14	1.94	1.15	0.222	0.966	1.27	0.409	-0.426	0.904	0.988	-0.785 (inactive)
O=C1C[C@]2(c3ccc([N+](=O)[O-])cc3)C(=O)N(CC(F)(F)F)c3cc(CO)ccc3[C@H]2N1C1CCCCC1	-0.749	-0.0774 (inactive)	-0.125	-0.112	-0.634	0.0971	0.206	-0.686	-1.26	-0.546	-1.55	-0.15	0.114	-0.603	-1.13	-0.808	0.673	-1.44	-0.288	-1 (inactive)
CC1(C)[C@@H]2CC(C(O)C3C=CC4C(=O)N(Cc5ccccc5)C(=O)C4N3n3cnnc3)=C[C@H]1C2 (stereo not given in full)	0.925	-0.132 (inactive)	-0.0079	-0.0866	0.651	1.39	0.641	1.34	0.371	0.39	0.356	1.19	0.218	0.744	0.86	0.321	-0.287	0.625	0.901	1.62 (inactive)
Cc1nc2cc(Br)ccc2c(=O)o1	0.367	0.239 (inactive)	-0.013	-0.124	0.633	0.495	0.108	0.384	0.126	0.724	0.302	0.628	0.201	0.0814	0.657	-0.0519	0.0359	0.328	0.536	1.16 (inactive)
COC(=O)C[C@H]1O[C@]2(C(=O)N(C)c3ccccc32)[C@@H](C)[C@@H]1[Si](C)(C)F	-0.255	0.448 (inactive)	-0.0584	-0.161	0.224	0.597	-0.0413	1.09	0.592	0.596	0.0783	0.608	0.26	0.209	1.18	2.03	0.435	1.33	-0.0572	-1.82 (inactive)
O=C1C[C@@](C(=O)NCCN2CCOCC2)(c2ccc([N+](=O)[O-])cc2)[C@@H](c2ccc(CO)cc2)N1CC12CC3CC(CC(C3)C1)C2	0.0577	0.0308 (inactive)	0.0208	-0.084	0.548	2.53	0.0978	1.29	0.901	0.926	2.5	1.25	0.296	0.904	1.34	1.13	-0.712	0.646	1.09	-0.988 (inactive)
COCCOC(=O)N1C(=O)[C@@]2(c3ccccc31)[C@H](C(=O)N1CCc3cc(OC)c(OC)cc3C1)[C@H]1C(=O)O[C@H](c3ccccc3)[C@H](c3ccccc3)N1[C@@H]2c1ccc(OCCO)cc1	0.843	-0.386 (inactive)	-0.0343	-0.0903	0.486	2.59	0.953	1.32	0.417	1.09	2.67	1.22	0.789	0.896	1.25	1.1	-0.382	0.492	0.722	-1.76 (inactive)
C=CCN1C(=O)[C@@]2(CC=C)N=C(c3ccc(OCCCO)cc3)O[C@H]2c2ccccc21	0.272	0.33 (inactive)	0.323	0.189	0.614	3.3	1.05	1.3	1.33	1.05	2.12	1.2	0.743	0.576	1.49	1.76	2.66	1.17	0.503	-9.06 (active)
CCOC(=O)C[C@H]1[C@H](OC(=O)c2ccc(C(=O)c3ccccc3)cc2)[C@@H](NC(=O)c2ccc3ccccc3c2)c2cc(OCCCO)ccc2N1C(=O)Cc1ccc(OC)cc1	0.638	-0.68 (inactive)	-0.0932	-0.149	0.009	0.899	0.0147	0.484	-0.197	0.114	0.0204	0.542	0.222	0.424	0.288	0.115	0.826	0.199	0.398	0.789 (inactive)
NCCCCCNC(=O)[C@@H]1C[C@@H]2C(=O)N[C@@H](Cc3ccccc3)C(=O)N2[C@@H]1c1ccc(O)cc1	0.507	0.839 (inactive)	-0.0716	-0.108	0.231	2.21	-0.304	1.24	-0.129	0.968	1.85	0.958	0.255	0.89	1.28	0.871	0.972	0.865	0.86	-0.365 (inactive)
C=CCNC(=O)[C@@H]1[C@H]2C(=O)O[C@H](c3ccccc3)[C@H](c3ccccc3)N2[C@H](c2ccccc2OCCO)[C@@]12C(=O)N(C(=O)OCCOC)c1ccccc12	0.236	0.318 (inactive)	0.492	-0.0878	0.395	0.938	0.594	1.31	0.66	1.16	0.439	1.2	-0.0723	0.979	1.39	1.49	0.432	1.29	0.478	-0.549 (inactive)
